# Assay results reported in ChEMBL document CHEMBL3433997, “St. Jude Leishmania screening dataset” (2016).
# Target: Solute carrier family 2, facilitated glucose transporter member 1 (Homo sapiens) (UniProt P11166)
# Experiment: ST_JUDE_LEISH: Cytotoxicity at 2uM final concentration against transgenic Leishmania Mexicana promastigotes LmGLUT1 that are glucose transport deficient and complemented with the human glucose transporter GLUT1. Activity is measured by DNA content using SYBR green in vitro
# Assay type: functional
# Sequence of Solute carrier family 2, facilitated glucose transporter member 1 (Homo sapiens) (P11166 whole entry): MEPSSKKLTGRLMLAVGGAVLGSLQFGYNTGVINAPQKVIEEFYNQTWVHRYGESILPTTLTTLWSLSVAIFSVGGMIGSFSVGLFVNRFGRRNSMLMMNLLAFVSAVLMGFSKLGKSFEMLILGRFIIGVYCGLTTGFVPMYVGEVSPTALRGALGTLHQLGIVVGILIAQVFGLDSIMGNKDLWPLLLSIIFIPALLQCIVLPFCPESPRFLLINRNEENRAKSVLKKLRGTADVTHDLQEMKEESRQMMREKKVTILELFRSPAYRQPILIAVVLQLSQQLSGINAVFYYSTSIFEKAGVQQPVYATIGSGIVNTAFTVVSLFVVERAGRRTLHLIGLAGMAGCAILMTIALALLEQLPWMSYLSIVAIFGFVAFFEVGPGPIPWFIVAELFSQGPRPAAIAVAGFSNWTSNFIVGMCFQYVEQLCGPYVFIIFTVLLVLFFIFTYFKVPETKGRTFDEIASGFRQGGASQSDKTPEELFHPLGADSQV
row,Compound,inhibition [%]
1,CC1(C)NC(N)=NC(=N)N1OCc1cc(Cl)c(Cl)cc1CON1C(=N)N=C(N)NC1(C)C,3.89
2,Cc1ccc(S(=O)(=O)n2nccc2-c2c(-c3ccc(Cl)cc3)noc2C)cc1,3.44
3,CCCN(CCC)c1nn2c(=O)c(C(=O)N3CCN(Cc4ccccc4)CC3)cnc2s1,1.4
4,C(=C(c1cccs1)c1cccs1)c1ccc(CNC2CCN(Cc3ccccc3)CC2)cc1,4.45
5,O=c1cc(NCCCNCc2ccc(C(F)(F)F)cc2F)[nH]c2ccccc12,2.19
6,CC1(C)CCC(C)(C)c2c1ccc(C1CCN(CCCCNC(=O)c3ccc(-c4ccc(Cl)cc4)cc3)CC1)c2O,2.14
7,CC(C)CC(NC(=O)c1cc2ccccc2s1)C(=O)N1CCCCCC1c1ccc(C(C)(C)C)cc1 (centres undefined),-2.77
8,COc1ccc(CN2CCN(CCCCNC(=O)c3ccc(NC(=O)c4ccc(Cl)cc4)cc3)CC2)c(OC)c1,6.23
9,CC(=O)Nc1ccc(CN(Cc2ccc(F)cc2)Cc2cccc(Oc3ccccc3)c2)cc1,3.19
10,COc1ccc(C2C(C(=O)OC3CCCCC3)=C(C)NC3=C2C(=O)CCC3)cc1Br (centres undefined),0.38
11,Cc1ccc(CNC(=O)c2cnc(N3CCN(c4ccncc4)CC3)c(Cl)c2)cc1,4.68
12,COc1ccc2nccc([C@@H](O)CN3CCC(NCc4ccc5sc(=O)[nH]c5c4)CC3)c2c1,1.84
13,CCOc1cc(C)ccc1C1CCN(CCCCNC(=O)c2cnc(-c3ccc(C(F)(F)F)cc3)[nH]2)CC1,-1.9
14,N#Cc1ccc2c(c1)CCN(CCC1CCC(NC(=O)/C=C/c3cnc4ccccc4c3)CC1)CC2 (centres undefined),8.52
15,CC(C)=CCc1c(-c2ccc(O)cc2O)oc2c3c(cc(O)c2c1=O)OC(C)(C)C=C3,5.72
16,CC(C)(C)c1ccc(CNC(=O)/C=C/c2ccc(-c3nc4cc(C(C)(C)C)ccc4[nH]3)cc2)cc1,2.35
17,Cc1cccc2nc(-c3ccc(-c4ccc(NC(=O)NCc5ccc(F)cc5)cc4)cc3)[nH]c12,0.56
18,CCC(NC[C@@H](O)[C@H](Cc1ccccc1)NC(=O)c1cc(C2CCCC2)cc(N2CCCC2=O)c1)c1cccc(Cl)c1 (some centres undefined),2.16
19,COCCN1CCN(Cc2ccc(-c3cccc(-c4nc5ccccc5[nH]4)c3)cc2)CC1,-3.03
20,COc1cc2nc(NCCc3ccccc3)nc(NCc3nccs3)c2cc1OC,1.89

row,Compound,inhibition [%]
1,CCCCCNC(=N)N/N=C/c1c[nH]c2ccc(OC)cc12,1.71
2,CS(=O)(=O)NCCCNCc1ccc(-c2cccc(-c3nc4cc(C(F)(F)F)ccc4[nH]3)c2)cc1,5.19
3,Nc1cc(C(F)(F)F)ccc1Cl,-1.56
4,COc1ccccc1CN1CCC(NC(=O)c2ccc(-c3cccc(C(F)(F)F)c3)s2)CC1,3.7
5,CCCC(C)NC(=O)[C@H](Cc1ccccc1)NC(=O)c1ccc(O)c(-c2ccc(OC)cc2)c1 (some centres undefined),4.38
6,N#Cc1ccc(N[C@@H](CC2CCCCC2)C(=O)NCc2cc(F)c(F)cc2F)c2ccccc12,13
7,Cc1ccc(CNC(=O)[C@H](Cc2ccccc2)Nc2cc(C)nc(NCc3ccccc3C)n2)cc1,5.69
8,CCN(CC)CCN(Cc1ccc(-c2ccc(C(F)(F)F)cc2)cc1)C(=O)Cn1c(CCc2cccc(F)c2F)nc(=O)c2cccnc21,0.41
9,COc1cc(-c2cnc(N)c(-c3nc4ccccc4[nH]3)c2)cc(OC)c1OC,5.26
10,O=C(/C=C/c1ccc(Cl)c(Cl)c1)NCCCCCN1CCCC(c2c[nH]c3ccccc23)C1 (centres undefined),5.68
11,CN(C)Cc1ccc(-c2ccc(NC(=O)c3ccc4c(=O)n(Cc5ccccc5)cnc4c3)cc2)cc1,95.2
12,C=C1C(C(=O)OCC)=CN(CC)c2cc(O[C@@H]3CCN(C(=O)OC(C)(C)C)C3)ccc21,6.89
13,Cc1ccc2nc(C)n(C3CCN(C(=O)C4(c5ccccc5)CC4)CC3)c2c1,5.47
14,COc1ccc2nccc([C@@H](O)CN3CCC(NCCOc4ccncc4)CC3)c2c1,-0.38
15,COc1ccc(C(=O)Nc2ccc(Cl)cc2C(=O)Nc2ccncc2)cc1,4.33
16,CS(=O)(=O)NCCCNCc1cccc(-c2ccc(-c3nc4cc(C(F)(F)F)ccc4[nH]3)cc2)c1,7.6
17,O=C(NCCc1ccccc1)N(Cc1ccccc1-c1cccc(CNC2CCCC2)c1)C1CCN(Cc2ccccc2)CC1,8.2
18,CCCCCCC(N)c1ccc(OCCCOc2ccc(C(N)CCCCCC)cc2)cc1 (centres undefined),107
19,COc1ccc2nccc([C@@H](O)CN3CCC(NC(=O)c4cccc(-c5cc(C)no5)c4)CC3)c2c1,1.35
